# KAT2A inh: qHTS Assay for Inhibitors of GCN5L2 | Histone acetyltransferase KAT2A (Homo sapiens), Q92830 | GCN5L2 HAT assay, ThioGlo1 CoA-SH fluorescence | Potency, µM (top dose mostly 58.9 µM), actives largely listed as inhibitors | 0.21% of 390,000 active | AID 504327, 2011
#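 qHTS, 1536-well. 20nM enzyme, pH 7.5 HEPES/EDTA/Tween-20 buffer; 15 min compound preinc., RT. Start: 75uM H3(1-25), 70uM AcCoA, 50uM ThioGlo1. Read Ex340/Em540 at t=0 (autofluorescence flag) and t=20 min.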
# TrxR1 inh: qHTS Assay for Inhibitors of Mammalian Selenoprotein Thioredoxin Reductase 1 (TrxR1): qHTS; Thioredoxin reductase 1, cytoplasmic (Rattus norvegicus), O89049; recombinant rTrxR1, NADPH fluorescence consumption, selenite substrate; Potency, µM (series often up to 114 µM), most hits filed as inhibitors; 1% of 390,000 active; AID 588453, 2011; further: nearly all actives have a fitted effect of over 65% in size
# Target sequence (O89049 whole entry, looked up): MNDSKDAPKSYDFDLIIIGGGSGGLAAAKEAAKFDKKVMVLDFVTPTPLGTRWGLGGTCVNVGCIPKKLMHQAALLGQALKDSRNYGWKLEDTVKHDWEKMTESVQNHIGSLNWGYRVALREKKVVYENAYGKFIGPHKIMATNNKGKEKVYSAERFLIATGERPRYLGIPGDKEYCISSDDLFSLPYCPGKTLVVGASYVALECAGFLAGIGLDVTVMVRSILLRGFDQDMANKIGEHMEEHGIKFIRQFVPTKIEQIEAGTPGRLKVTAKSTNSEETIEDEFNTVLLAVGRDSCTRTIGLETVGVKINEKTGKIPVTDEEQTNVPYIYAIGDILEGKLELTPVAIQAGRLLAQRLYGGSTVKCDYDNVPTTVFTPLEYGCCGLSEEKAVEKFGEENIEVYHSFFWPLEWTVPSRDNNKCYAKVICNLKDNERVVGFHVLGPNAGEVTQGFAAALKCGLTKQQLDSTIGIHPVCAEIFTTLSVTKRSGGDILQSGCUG
#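 Rat TrxR1 (90 nM in the dispensed reagent) was pre-reduced with 400 uM NADPH for 5 min at room temperature, then incubated with compound for 15 min. After 400 uM selenite was added, NADPH fluorescence (Ex 340/Em 450 nm) was followed for 8 min.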
# TrxR1 substrate: qHTS Assay for Substrates of Mammalian Selenoprotein Thioredoxin Reductase 1 (TrxR1): qHTS; Thioredoxin reductase 1, cytoplasmic (Rattus norvegicus), O89049; AID 588456, 2011; purified TrxR1 substrate turnover, NADPH consumption readout; 0.01% of 390,000 active; Potency, µM (series often up to 114 µM); further: nearly all actives have a fitted effect of over 50% in size
#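 Rat TrxR1, dispensed at 90 nM, was prereduced with 400 uM NADPH (final) for 5 min at ~22 deg C, then incubated with compound 15 min before 400 uM selenite. A first-read NADPH fluorescence drop versus no-compound background flagged substrates.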
# VDR inhibitor: Inhibitors of the vitamin D receptor (VDR): qHTS | VDR-SRC2-3 peptide fluorescence polarization, 2 h | Potency, µM, actives largely listed as inhibitors | 0.93% of 400,000 active | AID 504847, 2011
#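 After 23 nl compound addition and a short centrifugation, plates sat for 2 hours at ambient temperature; polarization of fluorescence then indicated loss of VDR binding to peptide SRC2-3.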
# A number is an active result; n = inactive; u = inconclusive; x = no result given; ! = a repeat was not active; [ ] = dose if it differs, or a comment. Hits are enriched below; roughly 1.8% of the tested compounds scored in any of these assays. The call rests on the fitted dose curve; in most records, active means well fitted curve in the direction sought with a large enough effect; inconclusive means small, poorly fitted or top-dose-only effect, or another doubt; inactive means no such curve, though single readings can be large; an effect the other way counts as inactive or inconclusive.
SMILES,KAT2A inh,TrxR1 inh,TrxR1 substrate,VDR inhibitor
Cc1ccc(C(=O)/C=C/c2ccc(F)cc2)o1,n,u,n,u
CC(C)(C)n1ncc2c(=O)n(Cc3ccccc3C#N)cnc21,x,n,n,x
O=C(O)CN1C(=O)/C(=C\c2cccc(OCc3ccccc3F)c2)SC1=S,n,n,n,u
O=[N+]([O-])c1ccc(S(=O)(=O)NN=Cc2ccc(Cl)c(Cl)c2)cc1,x,n,n,50µM
CC(=O)OCC1=C(C(=O)O)N2C(=O)C(NC(=O)COc3ccc(F)cc3)C2SC1 (configuration not stated),n,u,n,n
Cc1ccccc1N=C1Nc2ccc(Cl)cc2N[C@]12C[C@H]1CCCC(=O)N3CC[C@@H](C2)[C@@H]13,x,n,n,x
NC(=O)CC[C@H](NC(=O)c1ccc(F)cc1)C(=O)OCC(=O)NCc1ccc(F)cc1,n,n,n,70.8µM
O=c1c2ccccc2sn1-c1nccs1,3.16µM,n,n,3.98µM
O=C(c1cnccn1)N1CCC2(CCCN(c3cccc(-c4ccccc4)c3)C2)CC1,n,x,x,35.5µM
COc1ccc(C2C(O)C(c3c[nH]c4ccccc34)=NN2C(=O)CCl)cc1 (configuration not stated),n,12.6µM,n,n
C=C1C2=CC(=O)OC(c3ccoc3)[C@]2(C)CCC1[C@]1(C)C=CC(=O)C(C)(C)C1CC(=O)OC (some centres not stated),n,x,x,39.8µM
Cn1c(N)c(C(=O)CCl)c(=O)n(Cc2ccccc2)c1=O,n,13µM,n,n
O=C(C[n+]1cc(Br)cc2ccccc21)c1ccc(O)c(O)c1,x,n,n,x
Cc1cc(O)c(C(=O)/C=C/c2ccccc2Br)c(=O)o1,u,u,n,u
CC(C1OC(C)(C)C(O)C1O)C1CC[C@@]2(C)C3=CCC4C(C)(C)C(=O)CC[C@]4(C)C3CC[C@@]12C (some centres not stated),n,x,x,n
Cc1cnc(CNc2cc(-c3ccoc3)ncn2)cn1,n,x,x,45µM
COc1ccc(C2/C=C\[C@H](O[Si](C)(C)C(C)(C)C)[C@H](C(C)C)CC(=O)N2Cc2ccccc2)cc1 (some centres not stated),n,x,x,n
COc1ccc(/C=C/C(=O)CC(O)(c2ccccc2)C(F)(F)F)cc1 (configuration not stated),n,n,n,35µM
Cc1cc(C)c(O)c(CN(C)Cc2cc(Cl)cc(Cl)c2O)c1,x,u,n,n
CC(=O)OCC1=C(C(=O)O)N2C(=O)C(NC(=O)CCn3nc(C(F)(F)F)c(Br)c3C3CC3)C2SC1 (configuration not stated),n,n,n,39.8µM
COc1cccc(N=Cc2nc(-c3ccccc3)oc2OC(C)=O)c1,n,n,n[11.4 µM],u
Cc1cc(C)nc(SCc2cc(=O)c(OC(=O)c3ccc(S(=O)(=O)N(C)C)cc3)co2)n1,u,50µM,n,u
CCOC(=O)c1cccc(-n2nnc3c(sc4nc(C)c(Br)c(C)c43)c2=O)c1,n,n,n,n
CCCCCCCCCC[n+]1cc(Br)cc(Br)c1,x,n,n,x
CCN(CC)C(=O)c1ccc(S(=O)(=O)Cc2ccc(C)cc2)c([N+](=O)[O-])c1,n,31.6µM,n,n
SMILES,KAT2A inh,TrxR1 inh,TrxR1 substrate,VDR inhibitor
O=C(O)C1Nc2ccccc2C2C=CCC12 (configuration not stated),x,3.5µM,n,u
O=C(O)CC1CCC(=C(Cl)Cl)C1 (configuration not stated),n,1µM,n,u
Nc1nnc(CC(=O)N/N=C/c2cccc([N+](=O)[O-])c2)s1,n,u,n,n
Cn1c(=O)n(Cc2ccccc2)c2ccccc21,n,n,n,n
CC(C)Oc1ccc(C(=O)N2CCCCC2CCN2CCCCC2)cc1 (configuration not stated),n,n,n,n
Cc1noc(C)c1-c1cc(Nc2ccccc2)ncn1,n,x,x,n
CCOC(=O)C1(Cc2cccc(OC)c2)CCCN(C(=O)c2ccc(OC)o2)C1 (configuration not stated),n,50.1µM,n,n
Fc1ccc(C(c2ccc(F)cc2)N2CCN(C/C=C\c3ccccc3)CC2)cc1,11µM,x,x,n
Cc1[nH]c2ccccc2c1C1=CC(=O)C=CC1=O,x,25.1µM,n,28.2µM
CSCC[C@H](NC(=O)CN)C(=O)N[C@@H](CC(=O)O)C(=O)N[C@@H](CO)C(=O)N[C@@H](CC(C)C)C(=O)N[C@@H](C)C(=O)N[C@@H](Cc1ccccc1)C(=O)N[C@@H](CO)C(=O)NCC(=O)NCC(=O)N[C@@H](CC(C)C)C(N)=O,n,x,x,n
Cc1cccc(C(=O)O/N=C(\c2ccccc2)c2cccnc2)c1,n,n,n,n
CC1=C(C)/C(=N\OS(=O)(=O)c2ccc(C)cc2)C=CC1=O,n,u,n,28µM
C=C(C)C(=O)c1ccc2c(c1)OCO2,x,x,x,n
O=C(c1ccncc1)N1CCN(c2cccc(C(F)(F)F)c2)CC1,n[0.501 µM],n,n,n
COc1ccc2c(c1)CCc1c(C(=O)N3CCOCC3)noc1-2,n,20µM,n,n
CC/C=C\C/C=C\C/C=C\C/C=C\C/C=C\C/C=C\CCC(=O)O,n,x,x,31.6µM!
Cc1ccc(C(=O)Nc2ccccn2)cc1S(=O)(=O)N1CCOCC1,n,n,n,n
CC1(C)CC(=O)C(CS(=O)(=O)c2ccccc2)=C(Cl)C1,n,28.2µM,n,n
CCC1Sc2ccc(S(=O)(=O)CCC(=O)NCc3ccc(C)o3)cc2NC1=O (configuration not stated),n,50µM,n,n
CCCCC(=O)NC(c1ccccc1Cl)c1ccc2cccnc2c1O (configuration not stated),n,n,n,n
COc1cccc(CN(C(=O)/C=C/c2ccco2)C2CCS(=O)(=O)C2)c1 (configuration not stated),n,13µM,n,n
CN1CCN(C(c2ccc(C(F)(F)F)cc2)c2ccc3cccnc3c2O)CC1 (configuration not stated),n,6.31µM,n,31.6µM
CCOC(=O)c1c(NC(=O)CSc2cn(CCNC(=O)c3ccccc3F)c3ccccc23)sc2c1CCC2,n,n,n,n
O=C(/C=C/c1ccccc1Cl)c1ccccc(=O)c1O,n,35µM,n,28µM
Nc1nc(N)c2c(OCc3ccc(C(F)(F)F)cc3)cccc2n1,x,n,n,x
SMILES,KAT2A inh,TrxR1 inh,TrxR1 substrate,VDR inhibitor
COC(=O)c1sc(-c2ccc(Cl)cc2)cc1NC(=O)/C=C/C(=O)O,n,n,n,31.6µM
COc1ccc(-c2cnnc(N/N=C/c3ccc(C)o3)n2)cc1,n,n,n,44.7µM
CN(C)c1ccc(CN(C(=O)/C=C/c2ccco2)C2CCS(=O)(=O)C2)cc1 (configuration not stated),n,n,n,n
C[N+](C)(C)c1ccc(/C=C/c2ccnc3ccccc23)cc1,x,u,n,x
c1ccc2oc(-c3csc(NCC4CCCO4)n3)cc2c1 (configuration not stated),n,n,n,79.4µM
O=C1C=CC2(C=C1)O[C@H](Cc1ccccc1)[C@@H](Cc1ccccc1)O2,x,0.891µM,n[11.4 µM],14.1µM
Cc1ccc(SC(CC(=O)c2ccc(F)cc2)C(=O)O)cc1 (configuration not stated),n,u,n,22µM
Cc1[nH]c2ccccc2c1C(=O)C(C)Sc1nc2ccccc2c(=O)n1Cc1cccnc1 (configuration not stated),x,n,n,x
